What all share (assay): NCI-60 one-dose screen, 48 h (100 = growth as untreated, 0 = no growth, -100 = all killed)
Common to all, as to details: 10 µM unless noted

Experiment [1] concerns DU-145 prostate.
Experiment [2] relates to K-562 leukemia.
Experiment [3] relates to MALME-3M melanoma.
Experiment [4] concerns MDA-MB-231 breast.
Experiment [5] relates to RXF 393 renal.
In experiment [6] the test system is SF-268 CNS.
Experiment [7] deals with SF-295 CNS.
For experiment [8], the system named is SF-539 CNS.
Experiment [9] has as its system UACC-257 melanoma.
Experiment [10] relates to M14 melanoma.

About 83,000 compounds went through this panel and 20% of them were active in at least one assay; those are over-represented in the sample as a whole.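 Method: cells in 96-well plates; compound added at one concentration; 48 h incubation; percent growth measured; values under 10 scored active.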 A number with no mark means an inactive call. Active and inactive are the calls of the source.

For `C[N+](C)(C)Cc1cc(Cl)ccc1O`, the growth in experiment [1] was 108%; in experiment [2], 99.9%; in experiment [3], 93.2%; in experiment [4], 109%; in [5], 110%; in experiment [6], 106%. In addition, the growth in [7] is 108%; in experiment [8], 102%; in experiment [9] it was 96.5%; in experiment [10], 94.8%.
Consider `O=C1N[C@@H]2[C@@H](O)[C@@H](O)[C@H](O)C[C@H]2c2cc3c(c(O)c21)OCO3`, for which the growth was -19.1% (active) in experiment [1]; 1.86% (active) in [2]; -48.7% (active) in experiment [3]; -27.9% (active) in experiment [4]; -37.3% (active) in [5]; -4.43% (active) in experiment [6]. Also, the growth in [7] was -11.5% (active); in experiment [8], -29.7% (active); in experiment [9] it was -21.8% (active); in experiment [10], -81.7% (active).
On to `CC(=O)c1ccc(C(=O)NCC2CCC3(CC2)OOC2(CCCCC2)OO3)cc1`, for which the growth was 32.8% in experiment [1]; 56.2% in experiment [2]; 74% in [3]; 70.9% in [4]; 84.7% in experiment [5]; 87.9% in experiment [6]. The growth in experiment [7] was 94.9%; in experiment [8], 66.6%; in [9], 84.7%; in experiment [10], 90.2%.
Consider `O=C1CC2(CC3(Cl)C(Cl)=C(Cl)C2(Cl)C3(Cl)Cl)C(=O)O1` (stereo not given), for which the growth is 101% in experiment [1]; 97.9% in [2]; 101% in [3]; 128% in [4]; 107% in experiment [5]; 114% in experiment [6]. In addition, the growth in experiment [7] was 100%; in [8], 114%; in experiment [9], 107%; in experiment [10], 95.4%.
Turning to `Cn1cc(C2=C(c3cn(C4CCN(Cc5ccccn5)CC4)c4ccccc34)C(=O)NC2=O)c2ccccc21`, the growth in experiment [1] is 70%; in experiment [2], 91.3%; in experiment [3], -3.24% (active); in experiment [4], 79.8%; in experiment [5] it was 90.9%; in experiment [6], 82.8%. For the same compound, the growth in experiment [7] was 97.1%; in experiment [8] it was 89.6%; in experiment [9] it was -0.885% (active); in [10], 16.5%.
For the compound `CC(=O)O[C@H](C[C@H](C(C)C)N(C)C(=O)[C@@H](NC(=O)[C@H]1CCCCN1C)C(C)C)c1nc(C(=O)N[C@@H](Cc2ccccc2)C[C@H](C)C(=O)O)c(C(C)C)s1`, the growth in experiment [1] was -0.791% (active); in experiment [2], 6.34% (active); in experiment [3] it was 64.9%; in [4], 12.9%; in [5] it was 44.1%; in experiment [6] it was 27.7%. Besides, the growth in experiment [7] is -0.193% (active); in experiment [8], -10.7% (active); in [9], 41.5%; in experiment [10] it was 4.52% (active).
As for `COc1cc2c(=O)n(C3CCCCCCC3)c3c4cc[nH]c4ncc3c2cc1OC`, the growth in [1] is 62.5%; in experiment [2], 8.73% (active); in experiment [3] it was 62.6%; in experiment [4] it was 42.1%; in [5], 19.1%; in [6], 42.4%. Further, the growth in experiment [7] is 33.2%; in experiment [8], -0.216% (active); in experiment [9], 93.8%; in experiment [10] it was 71.4%.
As to `CNC(=O)Oc1ccc2c(c1)OCO2`, the growth was 108% in [1]; 90.1% in [2]; 104% in [3]; 101% in [4]; 113% in [5]; 102% in experiment [6]. The growth is 101% in experiment [7], 102% in experiment [8], 102% in [9] and 107% in experiment [10].
For `Fc1ccc(C2=CCNCC2)cc1`, the growth in experiment [1] is 111%; in [2], 108%; in [3] it was 95.5%; in [4] it was 80.7%; in experiment [5], 97.7%; in [6], 96.8%. For the same compound, the growth in [7] is 77.8%; in experiment [8], 93.4%; in [9], -21.6% (active); in [10] it was 98.9%.
Consider `CC(=O)O[C@H]1CC[C@@]2(C)C(=CC[C@H]3[C@@H]4C[C@@H](N5CC5)[C@H](C(C)=O)[C@@]4(C)CC[C@@H]32)C1`, for which the growth in [1] is 105%; in experiment [2], 72.4%; in experiment [3], 98.1%; in experiment [4], 91.4%; in experiment [5] it was 103%; in [6], 93.2%. The growth in [7] is 97.5%; in experiment [8] it was 88.8%; in experiment [9] it was 112%; in experiment [10] it was 95.6%.
Take `COc1cc(C=Nc2cccc(Br)c2)ccc1N(CCCl)CCCl`: the growth in experiment [1] was 87.6%; in experiment [2] it was 88.4%; in experiment [3] it was 128%; in experiment [4], 91.2%; in [5] it was 2.86% (active); in experiment [6], 80.3%. In addition, the growth is 44.4% in experiment [7], 67.9% in experiment [8], 96.6% in experiment [9] and 94% in [10].
Consider `CCCCCCCCCCCCCC[P+](CCCCCC)(CCCCCC)CCCCCC`, for which the growth is -100% (active) in experiment [1]; 39% in experiment [2]; -83.9% (active) in experiment [3]; -38.3% (active) in experiment [4]; -97.7% (active) in experiment [5]; -4.6% (active) in experiment [6]. The growth was -68.4% (active) in [7], 5.67% (active) in experiment [8], -34.6% (active) in experiment [9] and -36.5% (active) in experiment [10].
With `O=C1C2C(C(=O)[N]1[Hg][c]1ccccc1)C1(Cl)C(Cl)=C(Cl)C2(Cl)C1(Cl)Cl` (stereo not given), the growth is -86.6% (active) in experiment [1]; 4.39% (active) in [2]; -78.4% (active) in [3]; -2.38% (active) in experiment [4]; -98.6% (active) in [5]; -66.4% (active) in experiment [6]. Besides, the growth in experiment [7] was 67.8%; in experiment [8], 10.3%; in experiment [9] it was -67.8% (active); in experiment [10] it was -82.3% (active).
